From PubChem BioAssay (Tox21)
“And” between values parts separate entries of the source, which are not always exact repeats. Identical values can stand only once. Results filed as inconclusive are left out. Entries that show only a call come without a potency. Some structures have more than one record in an assay (separate samples or runs), and their calls can disagree. The source made the active and inactive calls. Unless noted, calls come from the whole dose curve.

Tests used:
[1] = qHTS assay to identify small molecule agonists of the vitamin D receptor (VDR) signaling pathway - cell viability counter screen (AID 743224; active = well fitted curve in the direction sought with a large enough effect in the repeat runs; an effect the other way counts as inactive or inconclusive; note: nearly all actives have a fitted effect of over 50% in size; note: potency is the fitted concentration of half-maximal effect)
Method in brief: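 Compounds were pin-transferred onto VDR-bla cells plated 4 h earlier; following 16 h incubation at 37C, cell viability was quantified by CellTiter-Glo luminescence after 30 min at room temperature.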

[2] = qHTS assay to identify small molecule antagonists of the vitamin D receptor (VDR) signaling pathway - cell viability counter screen (AID 743225; active = well fitted curve in the direction sought with a large enough effect in the repeat runs; an effect the other way counts as inactive or inconclusive; note: nearly all actives have a fitted effect of over 50% in size; note: potency is the fitted concentration of half-maximal effect)
Method in brief: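 VDR-bla HEK 293T cells, 4 h pre-incubation at 37C, then compound plus 1-alpha,25-dihydroxyvitamin D3 (3 nM final) for 16 h. After the beta-lactamase FRET read, CellTiter-Glo was added to the same wells; luminescence after 30 min at room temperature.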

[3] = qHTS assay to identify small molecule agonists of the NFkB signaling pathway - cell viability counter screen (AID 1159515); note: nearly all actives have a fitted effect of over 55% in size; note: potency is the fitted concentration of half-maximal effect
Method in brief: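 Parallel cytotoxicity counter screen in ME-180 cells carrying an NFkB-response-element beta-lactamase reporter, 2,000 cells/well. Compound exposure lasted 5 hr at 37 C, 5% CO2. Cell viability was quantified by CellTiter-Glo luminescence.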

[4] = qHTS assay to identify small molecule agonists of the endoplasmic reticulum stress response signaling pathway (AID 1159516; active = well fitted activation curve with a large enough effect in the signal ratio in the repeat runs, not every such curve was filed as active; the % refers to the signal ratio)
Method in brief: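 Using a HeLa line with an ESRE-driven beta-lactamase gene, agonist activity was measured by FRET substrate fluorescence (460 and 530 nm emission) after cells were treated with compounds for 5 hr at 37 C and 5% CO2.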

[5] = qHTS assay to identify small molecule agonists of the endoplasmic reticulum stress response signaling pathway - cell viability counter screen (AID 1159517); note: nearly all actives have a fitted effect of over 50% in size; note: potency is the fitted concentration of half-maximal effect
Method in brief: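 In parallel with the ESRE reporter read, cytotoxicity was scored by CellTiter-Glo luminescence (30 min, room temperature) on HeLa ESRE-bla cells dosed for 5 hr.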

[6] = qHTS assay to identify small molecule antagonists of the retinoid-related orphan receptor gamma (ROR-gamma) signaling pathway - cell viability counter screen (AID 1159520; active = well fitted curve in the direction sought with a large enough effect in the repeat runs; an effect the other way counts as inactive or inconclusive; note: nearly all actives have a fitted effect of over 50% in size)
Method in brief: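 Tet-on ROR gamma CHO cells were given compounds for 2 hr, then doxycycline hyclate at 1 uM final, and incubated 16 hr at 37 C. Viability was measured as ATP content by CellTiter-Glo luminescence.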

[7] = qHTS assay to identify small molecule agonists of the AP-1 signaling pathway (AID 1159526)
[8] = target: Retinoic acid receptor RXR-alpha (Homo sapiens) (UniProt P19793); assay: qHTS assay to identify small molecule agonists of the RXR signaling pathway (AID 1159527); note: nearly all actives have a fitted effect of over 35% in size; note: potency is the fitted concentration of half-maximal effect
Retinoic acid receptor RXR-alpha (Homo sapiens), sequence (P19793 whole entry, looked up): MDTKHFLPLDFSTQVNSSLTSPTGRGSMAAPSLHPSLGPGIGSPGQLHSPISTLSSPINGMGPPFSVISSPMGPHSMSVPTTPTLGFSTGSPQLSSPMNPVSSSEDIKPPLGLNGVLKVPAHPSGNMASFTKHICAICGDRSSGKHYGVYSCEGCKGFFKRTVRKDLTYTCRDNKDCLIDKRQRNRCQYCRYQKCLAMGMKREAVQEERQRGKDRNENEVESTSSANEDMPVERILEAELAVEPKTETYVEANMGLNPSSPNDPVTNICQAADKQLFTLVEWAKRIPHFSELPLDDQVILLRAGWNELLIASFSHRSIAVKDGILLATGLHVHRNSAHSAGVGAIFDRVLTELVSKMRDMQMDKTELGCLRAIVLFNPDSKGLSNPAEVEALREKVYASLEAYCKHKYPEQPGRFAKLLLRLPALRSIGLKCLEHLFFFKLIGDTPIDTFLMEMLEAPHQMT
Method in brief: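 GeneBLAzer RXR-alpha-UAS-bla HEK 293T cells in medium with 2% charcoal-stripped FBS, pre-incubated 5 hr at 37 C, then exposed to compounds 16 hr. Beta-lactamase reporter read by FRET substrate, 2 hr room temperature, 460/530 nm emission.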

[9] = qHTS assay to identify small molecule agonists of the AP-1 signaling pathway - cell viability counter screen (AID 1159525); note: nearly all actives have a fitted effect of over 55% in size; note: potency is the fitted concentration of half-maximal effect
Method in brief: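 Same-well cytotoxicity counter screen of the Tox21 10K library in ME-180 cells. The readout is ATP-dependent luminescence after 5 h compound treatment. Data are normalised to DMSO and tetra n-octyl ammonium bromide controls.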

[10] = target: Nuclear receptor ROR-gamma (Homo sapiens) (UniProt P51449); assay: qHTS assay to identify small molecule antagonists of the retinoid-related orphan receptor gamma (ROR-gamma) signaling pathway (AID 1159521; active = well fitted curve in the direction sought with a large enough effect in the repeat runs; an effect the other way counts as inactive or inconclusive)
Method in brief: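 Tet-on RORγ CHO cells carrying a ROR response element–luciferase reporter were pretreated with compounds for 2 h, then induced with 1 uM (final) doxycycline hyclate for 16 h at 37 C. Antagonism was read as decreased ONE-Glo luminescence.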

CC(C)[C@@H]1CC[C@@H](C)CC1=O
Potency [1]: inactive | Potency [2]: inactive | Potency [3]: inactive | Potency [4]: inactive | Potency [5]: inactive | Potency [6]: inactive | Potency [7]: inactive | Potency [8]: inactive

C=CC(=O)OCCCC
Potency [2]: inactive | Potency [3]: inactive | Potency [4]: inactive | Potency [5]: inactive | Potency [6]: inactive | Potency [9]: inactive | Potency [7]: inactive | Potency [8]: inactive

COC(=O)CC(=O)OC
Potency [2]: inactive | Potency [3]: inactive | Potency [4]: inactive | Potency [5]: inactive | Potency [6]: inactive | Potency [9]: inactive | Potency [7]: inactive | Potency [8]: inactive

C[C@]12C=CC(=O)C=C1CC[C@H]1[C@@H]3C[C@@H](O)[C@](O)(C(=O)CO)[C@@]3(C)C[C@H](O)[C@@]12F
Potency [2]: inactive | Potency [3]: inactive | Potency [4]: inactive | Potency [5]: inactive | Potency [6]: inactive | Potency [7]: inactive | Potency [8]: inactive

C=CC(C)(O)CCC=C(C)C (configuration not stated)
Potency [2]: inactive | Potency [3]: inactive | Potency [4]: inactive | Potency [5]: inactive | Potency [6]: inactive | Potency [9]: inactive | Potency [7]: inactive

C=C[Si](OCCOC)(OCCOC)OCCOC
Potency [1]: inactive | Potency [2]: inactive | Potency [3]: inactive | Potency [4]: inactive | Potency [5]: inactive | Potency [6]: inactive | Potency [7]: inactive | Potency [8]: inactive

Nc1ccc(N)c(Cl)c1
Potency [1]: inactive | Potency [2]: inactive | Potency [3]: inactive | Potency [4]: inactive | Potency [5]: inactive | Potency [6]: inactive | Potency [8]: inactive

C1CN(SSN2CCOCC2)CCO1
Potency [1]: inactive | Potency [2]: inactive | Potency [3]: inactive | Potency [4]: inactive | Potency [5]: inactive

c1ccc2c(c1)[nH]c1ccccc12
Potency [2]: inactive | Potency [3]: inactive | Potency [4]: inactive | Potency [5]: inactive | Potency [6]: inactive | Potency [9]: inactive | Potency [7]: inactive | Potency [8]: inactive

CN(C)C
Potency [2]: inactive | Potency [3]: inactive | Potency [4]: inactive | Potency [5]: inactive | Potency [6]: inactive | Potency [7]: inactive | Potency [8]: inactive

Oc1c(Cl)ccc(Cl)c1Cl
Potency [2]: inactive | Potency [3]: inactive | Potency [4]: inactive | Potency [5]: inactive | Potency [6]: inactive | Potency [9]: inactive | Potency [7]: inactive | Potency [8]: inactive

CC(=O)Oc1ccc(C(c2ccc(OC(C)=O)cc2)c2ccccn2)cc1
Potency [1]: inactive | Potency [2]: inactive | Potency [3]: 546 nM (active) and 1.07 µM (active) | Potency [4]: inactive | Potency [6]: inactive | Potency [10]: inactive | Potency [9]: 109 nM (active) and 952 nM (active) | Potency [8]: inactive

CC(=O)O[C@]1(C(C)=O)CC[C@H]2[C@@H]3C=C(C)C4=CC(=O)CC[C@]4(C)[C@H]3CC[C@@]21C
Potency [1]: inactive | Potency [2]: inactive | Potency [3]: inactive | Potency [4]: inactive | Potency [5]: inactive | Potency [6]: inactive | Potency [9]: inactive | Potency [7]: inactive

CCCOCCO
Potency [1]: inactive | Potency [2]: inactive | Potency [3]: inactive | Potency [4]: inactive | Potency [5]: inactive | Potency [6]: inactive | Potency [7]: inactive | Potency [8]: inactive

O=C1CCc2ccccc2O1
Potency [1]: inactive | Potency [2]: inactive | Potency [3]: inactive | Potency [4]: inactive | Potency [5]: inactive | Potency [6]: inactive | Potency [7]: inactive | Potency [8]: inactive

OC[C@H]1O[C@@H]2O[C@H]3[C@H](O)[C@@H](O)[C@@H](O[C@H]4[C@H](O)[C@@H](O)[C@@H](O[C@H]5[C@H](O)[C@@H](O)[C@@H](O[C@H]6[C@H](O)[C@@H](O)[C@@H](O[C@H]7[C@H](O)[C@@H](O)[C@@H](O[C@H]1[C@H](O)[C@H]2O)O[C@@H]7CO)O[C@@H]6CO)O[C@@H]5CO)O[C@@H]4CO)O[C@@H]3CO
Potency [1]: inactive | Potency [2]: inactive | Potency [3]: inactive | Potency [4]: inactive | Potency [5]: inactive | Potency [6]: inactive | Potency [7]: inactive

CC(=O)O[C@]1(C(C)=O)CC[C@H]2[C@@H]3C=C(Cl)C4=CC(=O)CC[C@]4(C)[C@H]3CC[C@@]21C
Potency [1]: 43.6 µM (active) and inactive | Potency [2]: inactive | Potency [3]: inactive | Potency [4]: inactive | Potency [5]: inactive | Potency [6]: inactive

C=C1C[C@H]2[C@@H]3C=C(C)C4=CC(=O)CC[C@]4(C)[C@H]3CC[C@]2(C)[C@@]1(OC(C)=O)C(C)=O
Potency [2]: inactive | Potency [3]: inactive | Potency [4]: inactive | Potency [5]: inactive | Potency [6]: inactive | Potency [9]: inactive | Potency [7]: inactive | Potency [8]: inactive

CC1=CC(C)(C)Nc2ccccc21
Potency [1]: inactive | Potency [2]: inactive | Potency [3]: inactive | Potency [4]: inactive | Potency [5]: inactive | Potency [6]: inactive | Potency [7]: inactive | Potency [8]: inactive

Cc1ccc(C)c(O)c1
Potency [1]: inactive | Potency [2]: inactive | Potency [3]: inactive | Potency [4]: inactive | Potency [5]: inactive | Potency [6]: inactive | Potency [7]: inactive | Potency [8]: inactive

ClC/C=C/CCl
Potency [2]: inactive | Potency [3]: inactive | Potency [4]: inactive | Potency [5]: inactive | Potency [6]: inactive | Potency [9]: inactive | Potency [7]: inactive | Potency [8]: inactive

CCCCCCCCCCCCO
Potency [1]: inactive | Potency [2]: inactive | Potency [3]: inactive | Potency [4]: inactive | Potency [5]: inactive | Potency [6]: inactive | Potency [9]: inactive | Potency [7]: inactive

CC/C(=C(/CC)c1ccc(O)cc1)c1ccc(O)cc1
Potency [2]: inactive | Potency [3]: inactive | Potency [4]: inactive | Potency [5]: 54.9 µM (active) and inactive | Potency [6]: inactive | Potency [7]: inactive | Potency [8]: inactive

CCCCCCOCCOCCO
Potency [1]: inactive | Potency [2]: inactive | Potency [3]: inactive | Potency [4]: inactive | Potency [5]: inactive | Potency [6]: inactive | Potency [7]: inactive | Potency [8]: inactive and 43.6 µM (active)

COC(=O)C(C)Oc1ccc(Oc2ncc(C(F)(F)F)cc2Cl)cc1 (configuration not stated)
Potency [2]: inactive | Potency [3]: inactive | Potency [4]: inactive | Potency [5]: inactive | Potency [6]: inactive | Potency [9]: inactive | Potency [7]: inactive

NCCS(=O)(=O)O
Potency [1]: inactive | Potency [2]: inactive | Potency [4]: inactive | Potency [5]: inactive | Potency [6]: inactive | Potency [10]: inactive | Potency [9]: inactive | Potency [7]: inactive | Potency [8]: inactive

CN(C)CCCN1c2ccccc2Sc2ccc(Cl)cc21
Potency [1]: 21.9 µM (active) | Potency [2]: 24.5 µM (active) and inactive | Potency [3]: 54.9 µM (active) and inactive | Potency [4]: inactive | Potency [5]: inactive | Potency [6]: inactive | Potency [9]: inactive

[Na+]
Potency [1]: inactive | Potency [2]: inactive | Potency [3]: inactive | Potency [4]: inactive | Potency [5]: inactive | Potency [6]: inactive | Potency [7]: inactive | Potency [8]: inactive
